In assay [1] the target is Thyrotropin receptor (Homo sapiens) (UniProt P16473). As to the kind of experiment: qHTS assay to identify small molecule antagonists of the thyroid stimulating hormone receptor (TSHR) signaling pathway (AID 1259385; calls by dose curve; also: nearly all actives have a fitted effect of over 20% in size). In a few lines: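 TSHR-HEK293 cells (800/well) plated 18 h, then compounds with Ro20-1724 and TSH at 1.5 ng/mL final, 30 min at room temperature. cAMP quantified by HTRF (cAMP-d2/anti-cAMP-cryptate, 1 h); 15 concentrations in triplicate.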
Sequence of Thyrotropin receptor (Homo sapiens) (P16473 whole entry, looked up): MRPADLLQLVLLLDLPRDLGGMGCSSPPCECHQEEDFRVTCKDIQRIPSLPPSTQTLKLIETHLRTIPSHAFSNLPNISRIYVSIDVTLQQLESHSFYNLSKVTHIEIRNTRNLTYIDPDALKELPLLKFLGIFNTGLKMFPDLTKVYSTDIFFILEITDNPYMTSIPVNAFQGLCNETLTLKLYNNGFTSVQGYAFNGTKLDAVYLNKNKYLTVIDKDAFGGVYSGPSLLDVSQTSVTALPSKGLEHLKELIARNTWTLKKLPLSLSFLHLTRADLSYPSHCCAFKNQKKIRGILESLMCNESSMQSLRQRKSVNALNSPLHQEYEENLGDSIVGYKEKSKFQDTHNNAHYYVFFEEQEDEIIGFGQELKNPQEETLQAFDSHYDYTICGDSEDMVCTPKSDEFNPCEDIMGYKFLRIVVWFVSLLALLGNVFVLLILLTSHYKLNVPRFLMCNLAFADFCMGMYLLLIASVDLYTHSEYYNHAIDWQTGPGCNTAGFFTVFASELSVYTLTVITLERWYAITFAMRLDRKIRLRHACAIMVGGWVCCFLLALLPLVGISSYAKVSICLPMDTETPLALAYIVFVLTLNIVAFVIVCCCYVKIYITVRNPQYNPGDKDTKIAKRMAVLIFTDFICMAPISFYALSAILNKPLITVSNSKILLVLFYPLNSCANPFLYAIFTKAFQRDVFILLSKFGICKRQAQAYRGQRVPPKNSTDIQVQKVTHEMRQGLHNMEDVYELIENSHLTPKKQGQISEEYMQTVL
In general terms: Quantitative high-throughput screening tests each substance at several concentrations.

Assay [2] is described as follows: qHTS assay to identify small molecule agonists of the estrogen receptor alpha (ER-alpha) signaling pathway in the presence of an antagonist - cell viability counter screen (AID 1259386).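 Also: series mostly up to about 92 µM; cells exposed to compounds for 22 h at 37 °C before the viability read; nearly all actives have a fitted effect of over 30% in size.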 An outline of the steps: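 ICI-182,780 at 10.0nM final accompanies the compound titration (15 concentrations, 22hr, 37C) on VM7Luc4E2 cells. The CellTiter-Fluor fluorescence readout runs in the same wells as the luciferase assay.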

The target of assay [3] is Progesterone receptor (Homo sapiens) (UniProt P06401). As to the kind of experiment: qHTS assay to identify small molecule agonists of the progesterone receptor (PR) signaling pathway (AID 1346784; calls by dose curve; also: nearly all actives have a fitted effect of over 30% in size). In a few lines: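 Beta-lactamase reporter read-out: after 16 hr compound treatment at 37C and a further 2 hr at room temperature with LiveBLAzer B/G FRET substrate, fluorescence was measured in PR-UAS-bla HEK 293T cells grown in 2% charcoal-stripped serum.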
Sequence of Progesterone receptor (Homo sapiens) (P06401 whole entry, looked up): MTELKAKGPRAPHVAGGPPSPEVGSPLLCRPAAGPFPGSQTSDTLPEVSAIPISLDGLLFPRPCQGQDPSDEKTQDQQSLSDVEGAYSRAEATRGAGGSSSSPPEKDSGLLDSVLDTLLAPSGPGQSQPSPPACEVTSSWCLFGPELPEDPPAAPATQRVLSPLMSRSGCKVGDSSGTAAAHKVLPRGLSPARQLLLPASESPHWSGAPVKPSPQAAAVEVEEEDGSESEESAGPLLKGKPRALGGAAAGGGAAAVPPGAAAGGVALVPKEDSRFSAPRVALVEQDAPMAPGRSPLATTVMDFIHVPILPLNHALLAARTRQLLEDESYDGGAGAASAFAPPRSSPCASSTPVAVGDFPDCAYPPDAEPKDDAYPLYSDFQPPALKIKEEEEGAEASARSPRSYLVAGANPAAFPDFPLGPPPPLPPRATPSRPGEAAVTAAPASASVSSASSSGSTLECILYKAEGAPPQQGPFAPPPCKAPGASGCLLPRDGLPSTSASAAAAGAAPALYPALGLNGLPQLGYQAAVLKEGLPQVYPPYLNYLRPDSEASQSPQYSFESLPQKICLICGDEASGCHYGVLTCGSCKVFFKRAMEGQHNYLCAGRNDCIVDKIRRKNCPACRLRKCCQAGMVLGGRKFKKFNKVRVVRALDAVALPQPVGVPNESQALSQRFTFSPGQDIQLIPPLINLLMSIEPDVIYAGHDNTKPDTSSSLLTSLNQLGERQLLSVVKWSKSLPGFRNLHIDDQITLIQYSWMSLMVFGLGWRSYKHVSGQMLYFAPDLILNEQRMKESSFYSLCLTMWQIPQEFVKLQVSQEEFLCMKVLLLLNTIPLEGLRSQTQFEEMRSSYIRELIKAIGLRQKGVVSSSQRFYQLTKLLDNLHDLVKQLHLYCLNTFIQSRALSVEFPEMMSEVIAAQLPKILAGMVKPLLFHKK

A short description of assay [4]: qHTS assay to identify small molecule antagonists of the progesterone receptor (PR) signaling pathway - cell viability counter screen (AID 1346798).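 Also: HEK293T PR-UAS-bla cells stimulated with the agonist R5020; series mostly up to about 92 µM; nearly all actives have a fitted effect of over 50% in size.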 In a few lines:
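HEK293T PR-UAS-bla, 2% charcoal-stripped FBS; 4 hr pre-plate; cpd + R5020, 16 h 37C; LiveBLAzer read first; then CellTiter-Glo 30 min RT, luminescence.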

The nature of assay [5]: qHTS assay to identify small molecule agonists of the progesterone receptor (PR) signaling pathway - cell viability counter screen (AID 1346799; calls by dose curve; also: nearly all actives have a fitted effect of over 45% in size; also: potency is read from the fitted curve at half-maximal effect). An outline of the steps:
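Luminescence from CellTiter-Glo, added after the beta-lactamase FRET read in the same wells, gave cytotoxicity in PR-UAS-bla HEK293T cells treated with compounds for 16 hr at 37C.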

Assay [6] can be described thus: qHTS assay to identify small molecule antagonists of the TGF-beta/Smad signaling pathway - cell viability counter screen (AID 1346824). Also: nearly all actives have a fitted effect of over 50% in size. In a few lines:
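SBE-bla HEK 293T cells, incubated overnight, then compound plus 0.25 ng/mL TGF-beta1 (stock added) for 5 hr at 37 C. Viability was read in the same wells by CellTiter-Glo luminescence after 30 min at room temperature.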

Assay [7] in a line: qHTS assay to identify small molecule agonists of the TGF-beta/Smad signaling pathway - cell viability counter screen (AID 1346829). Also: top concentration of the series differs between compounds; nearly all actives have a fitted effect of over 45% in size. In a few lines:
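Here the cytotoxicity of library compounds is measured in SBE-bla HEK 293T cells treated for 5 hr, using CellTiter-Glo added to wells already read for the beta-lactamase reporter.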

A short description of assay [8]: qHTS assay to identify small molecule agonists of the TGF-beta/Smad signaling pathway (AID 1346859; active = well fitted activation curve with a large enough effect in the signal ratio in the repeat runs, not every such curve was filed as active; the % refers to the signal ratio; also: series mostly up to about 77 µM). In a few lines: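 SBE-bla HEK 293T, 4,000 cells/well, plated o/n; cpd in DMSO, 5 hr, 37 C/5% CO2; B/G FRET substrate 2 hr RT; ex 405, em 460/530 nm.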
The target in assay [9] is Thyrotropin-releasing hormone receptor (Homo sapiens) (UniProt P34981). As to the kind of experiment: qHTS assay to identify small molecule antagonists of the thyrotropin-releasing hormone receptor (TRHR) signaling pathway (AID 1346877; active = well fitted inhibition curve with a large enough effect in the repeat runs, not every such curve was filed as active; also: series mostly up to about 51 µM). In a few lines:
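Screening used HEK293 cells engineered with TRHR, with a brief 5 min room-temperature compound exposure preceding addition of TRH to 1 nM. The read-out was kinetic calcium-dye fluorescence, concentration-response from 15 doses in triplicate.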

Assay [10] shares this target. Nature of the assay: qHTS assay to identify small molecule agonists of the thyrotropin-releasing hormone receptor (TRHR) signaling pathway (AID 1346891; calls by dose curve; also: series mostly up to about 58 µM). In a few lines: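 Intracellular calcium rise, read as fluorescence every second for 3 min, served as the agonist signal in dye-loaded HEK293 cells expressing TRHR; each compound ran at 15 concentrations in triplicate.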

Assay [11] is described as follows: Caspase-3/7 induction in HepG2 cells by small molecules, qHTS assay (AID 1346978). Also: nearly all actives have a fitted effect of over 15% in size. An outline of the steps:
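Wild-type HepG2 cells, 2,000/well, settled 5 hr at 37 C and 5% CO2, then compound-treated for 17 hr; caspase-3/7 activity read by luminescent Caspase-Glo 3/7 after 30 min at room temperature.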

Assay [12] can be described thus: Caspase-3/7 induction in CHO-K1 cells by small molecules, qHTS cell viability counter screen (AID 1346979). Also: nearly all actives have a fitted effect of over 35% in size. In a few lines: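 Cells (CHO-K1, wild type) are plated at 1,500 per well and incubated 5hr. Test compounds in DMSO are then pinned in, followed by 16hr at 37C and 5% CO2. Viability is read by CellTiter-Fluor fluorescence after 1hr.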
The nature of assay [13]: Caspase-3/7 induction in CHO-K1 cells by small molecules, qHTS assay (AID 1346980). Also: nearly all actives have a fitted effect of over 15% in size. An outline of the steps: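 Wild-type CHO-K1 cells exposed to compounds for 17hr at 37 C, 5% CO2. Caspase-3/7 activity then measured by Caspase-Glo 3/7 luminescence after 30min at room temperature.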
Assay [14] is described as follows: Caspase-3/7 induction in HepG2 cells by small molecules, qHTS cell viability counter screen (AID 1346981). Also: nearly all actives have a fitted effect of over 30% in size. Also: potency is read from the fitted curve at half-maximal effect. An outline of the steps: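 Multiplexed with the caspase-3/7 assay: HepG2 cells, 16 hr compound treatment, CellTiter-Fluor viability detection by fluorescence.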
In assay [15] the target is Progesterone receptor (Homo sapiens) (UniProt P06401). Nature of the assay: qHTS assay to identify small molecule antagonists of the progesterone receptor (PR) signaling pathway (AID 1346795; active = well fitted inhibition curve with a large enough effect in the signal ratio in the repeat runs, not every such curve was filed as active; the % refers to the signal ratio; also: potency is read from the fitted curve at half-maximal effect). An outline of the steps:
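Read-out is fluorescence from the LiveBLAzer B/G FRET substrate, cleaved by a UAS-controlled beta-lactamase in PR-UAS-bla HEK293T cells after 16 hr exposure to compound plus 1 nM promegestone (final), followed by 2 hr at room temperature.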

Assay [16] in a line: Human pregnane X receptor (PXR) small molecule agonists, qHTS cell viability counter screen (AID 1346977). Also: nearly all actives have a fitted effect of over 50% in size. An outline of the steps:
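PXR-Luc HepG2, 2,000 cells/well, 5% charcoal-stripped FBS; 5hr settle; cpd 24hr, 37C/5% CO2; CellTiter-Fluor at 23hr, read 1hr later (fluorescence).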

Assay [17] addresses Nuclear receptor subfamily 1 group I member 2 (Homo sapiens) (UniProt O75469). As to the kind of experiment: Human pregnane X receptor (PXR) small molecule agonists, qHTS assay (AID 1346982). Also: nearly all actives have a fitted effect of over 35% in size. Also: potency is read from the fitted curve at half-maximal effect. An outline of the steps: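 We seeded PXR-Luc HepG2 cells in assay medium containing 5% charcoal-stripped FBS, added compounds 5 hr later, incubated 24 hr, and read luminescence with ONE-Glo reagent.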

Assay [18] concerns the target Nuclear receptor subfamily 1 group I member 2 (Rattus norvegicus) (UniProt Q9R1A7). As to the kind of experiment: Rat pregnane X receptor (rPXR) activation by small molecules, qHTS assay (AID 1346983). Also: nearly all actives have a fitted effect of over 20% in size. To be noted: rPXR luciferase reporter cells, One-Glo luminescence, 24 h; stronger effect = higher value. In a few lines:
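Cell-based rPXR activation assay: rPXR cells, 2,000 per well, rested 5hr at 37 C, then exposed to compounds in DMSO for 24 hr at 37 C. Luciferase activity read by One-Glo luminescence after 30 min at room temperature.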

The target of assay [19] is Nuclear receptor subfamily 1 group I member 2 (Homo sapiens) (UniProt O75469). As to the kind of experiment: CYP3A4 induction through human pregnane X receptor (PXR) by small molecules, qHTS assay (AID 1346984). Also: nearly all actives have a fitted effect of over 40% in size. An outline of the steps: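 qHTS, concentration-response format: HepG2 DPX-2 line, PXR/CYP3A4-luc. Exposure 24 h, 37C. Substrate Luciferin-IPA 3uM final, 3 h. Detection One-Glo, 30 min RT.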
Sequence of Nuclear receptor subfamily 1 group I member 2 (Homo sapiens) (O75469 whole entry, looked up): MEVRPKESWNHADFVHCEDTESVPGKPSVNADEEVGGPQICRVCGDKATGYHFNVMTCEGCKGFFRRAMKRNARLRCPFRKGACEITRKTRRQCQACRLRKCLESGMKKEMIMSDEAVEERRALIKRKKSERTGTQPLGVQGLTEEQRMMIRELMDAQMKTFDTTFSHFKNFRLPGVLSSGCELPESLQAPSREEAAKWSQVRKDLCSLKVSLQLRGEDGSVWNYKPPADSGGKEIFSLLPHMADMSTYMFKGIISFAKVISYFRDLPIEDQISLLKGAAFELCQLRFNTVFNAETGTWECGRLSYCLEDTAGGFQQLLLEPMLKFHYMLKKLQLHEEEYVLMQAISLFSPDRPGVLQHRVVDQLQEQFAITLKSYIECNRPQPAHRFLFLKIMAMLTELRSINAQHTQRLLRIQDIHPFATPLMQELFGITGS

Assay [20] shares this target. Nature of the assay: Human pregnane X receptor (PXR) activation by small molecules, qHTS assay (AID 1346985). Also: nearly all actives have a fitted effect of over 40% in size. In a few lines: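 DPX-2 cells (HepG2 co-transfected with a PXR response element and a CYP3A4-promoter luciferase construct) were seeded at 2,000 per well, rested 5 hr at 37C, then exposed to DMSO-dissolved compounds for 24 hr. Activation was read as luciferase luminescence.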

Values without a mark were called inactive. Inconclusive results are not listed. Activity calls are given as the source filed them. Unless noted, calls follow the shape of the dose curve; as a rule, active = well fitted curve in the direction sought with a large enough effect in the repeat runs; inconclusive = weak or mixed curves; inactive = no such curve, though single readings can be large; an effect the other way counts as inactive or inconclusive.
% is scaled to controls: 0 for no effect and ±100 for the full control effect.

Sequence of Nuclear receptor subfamily 1 group I member 2 (Rattus norvegicus) (Q9R1A7 whole entry, looked up): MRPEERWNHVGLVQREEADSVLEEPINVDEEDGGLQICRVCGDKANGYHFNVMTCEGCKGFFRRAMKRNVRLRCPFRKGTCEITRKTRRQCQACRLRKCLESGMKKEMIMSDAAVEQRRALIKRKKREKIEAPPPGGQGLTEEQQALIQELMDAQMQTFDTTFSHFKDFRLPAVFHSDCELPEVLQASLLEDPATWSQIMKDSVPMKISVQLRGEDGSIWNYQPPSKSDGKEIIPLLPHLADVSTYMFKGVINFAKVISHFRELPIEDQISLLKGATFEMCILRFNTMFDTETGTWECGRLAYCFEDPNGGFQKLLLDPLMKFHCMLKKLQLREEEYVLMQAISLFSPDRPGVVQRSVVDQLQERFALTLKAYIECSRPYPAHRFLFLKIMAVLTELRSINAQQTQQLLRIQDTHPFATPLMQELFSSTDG
Sequence of Thyrotropin-releasing hormone receptor (Homo sapiens) (P34981 whole entry, looked up): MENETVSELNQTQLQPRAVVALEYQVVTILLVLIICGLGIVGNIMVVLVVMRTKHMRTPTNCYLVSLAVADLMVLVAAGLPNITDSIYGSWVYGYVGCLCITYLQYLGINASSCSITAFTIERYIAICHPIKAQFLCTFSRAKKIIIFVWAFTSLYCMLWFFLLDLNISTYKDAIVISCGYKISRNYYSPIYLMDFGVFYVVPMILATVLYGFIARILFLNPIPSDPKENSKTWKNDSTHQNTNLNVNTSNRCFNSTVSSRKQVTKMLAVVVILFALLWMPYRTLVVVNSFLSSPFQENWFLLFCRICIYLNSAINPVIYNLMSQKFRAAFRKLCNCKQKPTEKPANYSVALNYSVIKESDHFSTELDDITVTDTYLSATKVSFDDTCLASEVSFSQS

For the compound `N[C@@H](CCC(=O)Nc1ccc([N+](=O)[O-])cc1)C(=O)O`, the result in assay [1], in assay [6], in [7], in assay [8], in assay [9] and in assay [10] was inactive. Also, the compound was called inactive in [13]. Moreover, the Potency result in assay [2], in assay [3], in [4], in assay [5], in assay [11] and in assay [12] was “inactive” throughout. In assay [14], the Potency was 54.5 µM (active).
Consider `CC1(C)S[C@@H]2[C@H](N=CN3CCCCCC3)C(=O)N2[C@H]1C(=O)O`, for which the compound was called inactive in assay [1], in assay [7], in assay [8], in [9], in assay [10] and in [13]. The Potency entry in assay [2], in assay [3], in assay [15], in [4], in assay [16] and in assay [11] was “inactive” each time. The Potency result in assay [12], in [14], in [17], in assay [19] and in assay [20] was “inactive” in each case. Also, in [18], the max activation was -0.392%.
On to `O=C(O)Cc1cn(-c2ccccc2)nc1-c1ccc(Cl)cc1`, for which the call in assay [1], in [6], in [7], in [9] and in [10] was inactive. Moreover, the Potency entry in [2], in [3], in assay [15], in [4], in [16] and in assay [11] was “inactive” in each case. Further, the Potency entry in assay [17], in assay [19] and in [20] was “inactive” throughout. Moreover, the max activation in assay [18] is -1.93%.
`CC(C)(C)OC(=O)c1ccc(O)cc1`: the compound was classed as inactive in [1], in [7], in assay [8], in assay [9], in [10] and in assay [13]. The Potency entry in [2], in [3], in assay [4], in assay [16], in assay [11] and in [12] was “inactive” throughout. In assay [14], the Potency result is “inactive”. Further, the Potency in assay [15] is 54.5 µM (active); in [17] it was 27.3 µM (active).
Turning to `CC(=O)CCCCn1c(=O)c2c(ncn2C)n(C)c1=O`, the compound was called inactive in assay [1], in [6], in [7], in assay [8], in [9] and in [10]. Besides, the compound was called inactive in [13]. In addition, the Potency entry in assay [2], in assay [15], in assay [4], in [5], in assay [16] and in assay [11] was “inactive” each time. Also, the Potency entry in [12], in assay [14], in [17], in assay [19] and in assay [20] was “inactive” each time. Also, the max activation in [18] is -1.72%.
Regarding `CNC(=O)[C@H]1O[C@@H](n2cnc3c(NCc4cc(Cl)ccc4OCc4cc(C)no4)ncnc32)[C@H](O)[C@@H]1N`, the call in assay [1], in [6], in [7], in assay [8], in assay [9] and in [10] was inactive. Besides, the Potency result in assay [2], in assay [15], in assay [4], in assay [5], in [16] and in [11] was “inactive” throughout. The Potency result in [12], in assay [14] and in assay [17] was “inactive” throughout.
In the case of `On1nnc2ccccc21`, the call in assay [1], in assay [6], in assay [7], in assay [8] and in [13] was inactive. The Potency entry in assay [2], in assay [3], in assay [15], in assay [16], in assay [11] and in assay [12] was “inactive” each time. Also, the Potency entry in assay [14] is “inactive”. In assay [5], the Potency is 1.37 µM (active).

These data come from PubChem BioAssay (Tox21).
